# Laboratory results as given in article PMC11006913.
# Numbering of substitutions follows the chain as printed.
# Assays:
# Assay in all cases: PBM; 200 nM protein, PBS
# Conditions in all cases: dsDNA, one strand shown
# [1] = target: T1, PAX4 (Homo sapiens, UniProt O43316 9-242, R200K)
# T1 sequence: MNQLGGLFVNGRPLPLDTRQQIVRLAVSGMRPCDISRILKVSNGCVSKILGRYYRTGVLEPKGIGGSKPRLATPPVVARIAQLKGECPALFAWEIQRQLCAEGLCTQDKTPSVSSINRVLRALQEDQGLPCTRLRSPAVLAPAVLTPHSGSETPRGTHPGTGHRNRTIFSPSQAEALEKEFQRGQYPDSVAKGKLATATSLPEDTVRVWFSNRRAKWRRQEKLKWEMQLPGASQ
# [2] = target: T2, PAX4 (Homo sapiens, UniProt O43316 9-242)
# T2 sequence: T1 sequence with K192R
# [3] = target: T3, NKX2-6 (Homo sapiens, UniProt A6NCS4 118-204, R150C)
# T3 sequence: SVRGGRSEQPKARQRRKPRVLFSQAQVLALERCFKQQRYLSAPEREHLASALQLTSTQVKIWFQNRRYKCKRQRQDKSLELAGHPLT
# [4] = target: T4, PAX4 (Homo sapiens, UniProt O43316 9-242, R200Q)
# T4 sequence: T1 sequence with K192Q
# [5] = target: T5, PAX4 (Homo sapiens, UniProt O43316 9-242, F177V)
# T5 sequence: T1 sequence with F169V, K192R
# [6] = target: T6, PAX4 (Homo sapiens, UniProt O43316 9-242, F177Y)
# T6 sequence: T1 sequence with F169Y, K192R
# [7] = target: T7, PAX4 (Homo sapiens, UniProt O43316 9-242, R227W)
# T7 sequence: T1 sequence with K192R, R219W
# [8] = target: HOXA2 (Homo sapiens, UniProt O43364 129-215, R185T)
# [9] = target: ALX3 (Homo sapiens, UniProt O95076 139-225, N203Q)
# [10] = target: T8, NKX2-6 (Homo sapiens, UniProt A6NCS4 118-204)
# T8 sequence: T3 sequence with C33R
# [11] = target: HOXA2 (Homo sapiens, UniProt O43364 129-215, R185K)
# [12] = target: ALX3 (Homo sapiens, UniProt O95076 139-225)
# [13] = target: ALX3 (Homo sapiens, UniProt O95076 139-225, L168Q)
# [14] = target: T9, NKX2-6 (Homo sapiens, UniProt A6NCS4 118-204, F151L)
# T9 sequence: T3 sequence with C33R, F34L
# [15] = target: ALX3 (Homo sapiens, UniProt O95076 139-225, L168V)
# [16] = target: HOXA2 (Homo sapiens, UniProt O43364 129-215, Y150S)
# [17] = target: ALX3 (Homo sapiens, UniProt O95076 139-225, N203S)
# [18] = target: HOXA2 (Homo sapiens, UniProt O43364 129-215)
# [19] = target: PITX2 (Homo sapiens, UniProt Q99697 72-157)
# Sequence of ALX3 (Homo sapiens, UniProt O95076 139-225, N203Q) (O95076 139-225 N203Q): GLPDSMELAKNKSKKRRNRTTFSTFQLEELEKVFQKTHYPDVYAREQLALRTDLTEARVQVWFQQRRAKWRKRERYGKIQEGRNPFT
# Sequence of HOXA2 (Homo sapiens, UniProt O43364 129-215) (O43364 129-215): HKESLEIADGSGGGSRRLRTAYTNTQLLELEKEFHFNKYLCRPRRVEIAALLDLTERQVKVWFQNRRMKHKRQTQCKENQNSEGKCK
# Sequence of ALX3 (Homo sapiens, UniProt O95076 139-225, L168V) (O95076 139-225 L168V): as the sequence (O95076 139-225 N203Q) above, with L30V, Q65N counted along it
# Sequence of HOXA2 (Homo sapiens, UniProt O43364 129-215, Y150S) (O43364 129-215 Y150S): as the sequence (O43364 129-215) above, with Y22S counted along it
# Sequence of ALX3 (Homo sapiens, UniProt O95076 139-225, L168Q) (O95076 139-225 L168Q): as the sequence (O95076 139-225 N203Q) above, with L30Q, Q65N counted along it
# Sequence of ALX3 (Homo sapiens, UniProt O95076 139-225) (O95076 139-225): as the sequence (O95076 139-225 N203Q) above, with Q65N counted along it
# Sequence of ALX3 (Homo sapiens, UniProt O95076 139-225, N203S) (O95076 139-225 N203S): as the sequence (O95076 139-225 N203Q) above, with Q65S counted along it
# Sequence of HOXA2 (Homo sapiens, UniProt O43364 129-215, R185K) (O43364 129-215 R185K): as the sequence (O43364 129-215) above, with R57K counted along it
# Sequence of HOXA2 (Homo sapiens, UniProt O43364 129-215, R185T) (O43364 129-215 R185T): as the sequence (O43364 129-215) above, with R57T counted along it
sequence,measurement,setting,value
GCCCGGCA,binding signal,[1],"9.23 upbm affinity estimate (log intensity, higher = more binding, comparable within an allelic series)"
same,binding signal,[2],"9.34 upbm affinity estimate (log intensity, higher = more binding, comparable within an allelic series)"
same,binding signal,[3],"9.33 upbm affinity estimate (log intensity, higher = more binding, comparable within an allelic series)"
same,binding signal,[4],"9.28 upbm affinity estimate (log intensity, higher = more binding, comparable within an allelic series)"
same,binding signal,[5],"9.09 upbm affinity estimate (log intensity, higher = more binding, comparable within an allelic series)"
same,binding signal,[6],"9.13 upbm affinity estimate (log intensity, higher = more binding, comparable within an allelic series)"
same,binding signal,[7],"9.21 upbm affinity estimate (log intensity, higher = more binding, comparable within an allelic series)"
GCCTGTCC,binding signal,[1],"9.34 upbm affinity estimate (log intensity, higher = more binding, comparable within an allelic series)"
same,binding signal,[2],"9.22 upbm affinity estimate (log intensity, higher = more binding, comparable within an allelic series)"
same,binding signal,[8],"7.41 upbm affinity estimate (log intensity, higher = more binding, comparable within an allelic series)"
same,binding signal,[9],"7.8 upbm affinity estimate (log intensity, higher = more binding, comparable within an allelic series)"
same,binding signal,[10],"9.8 upbm affinity estimate (log intensity, higher = more binding, comparable within an allelic series)"
same,binding signal,[4],"9.44 upbm affinity estimate (log intensity, higher = more binding, comparable within an allelic series)"
same,binding signal,[11],"10.4 upbm affinity estimate (log intensity, higher = more binding, comparable within an allelic series)"
same,binding signal,[5],"9.3 upbm affinity estimate (log intensity, higher = more binding, comparable within an allelic series)"
same,binding signal,[12],"7.73 upbm affinity estimate (log intensity, higher = more binding, comparable within an allelic series)"
same,binding signal,[6],"9.34 upbm affinity estimate (log intensity, higher = more binding, comparable within an allelic series)"
same,binding signal,[13],"7.77 upbm affinity estimate (log intensity, higher = more binding, comparable within an allelic series)"
same,binding signal,[14],"9.38 upbm affinity estimate (log intensity, higher = more binding, comparable within an allelic series)"
same,binding signal,[15],"7.73 upbm affinity estimate (log intensity, higher = more binding, comparable within an allelic series)"
same,binding signal,[7],"9.36 upbm affinity estimate (log intensity, higher = more binding, comparable within an allelic series)"
same,binding signal,[16],"10.4 upbm affinity estimate (log intensity, higher = more binding, comparable within an allelic series)"
same,binding signal,[17],"7.78 upbm affinity estimate (log intensity, higher = more binding, comparable within an allelic series)"
same,binding signal,[18],"7.48 upbm affinity estimate (log intensity, higher = more binding, comparable within an allelic series)"
CATTTAAC,binding signal,[1],"10.7 upbm affinity estimate (log intensity, higher = more binding, comparable within an allelic series)"
same,binding signal,[2],"10.9 upbm affinity estimate (log intensity, higher = more binding, comparable within an allelic series)"
same,binding signal,[4],"10.8 upbm affinity estimate (log intensity, higher = more binding, comparable within an allelic series)"
same,binding signal,[5],"10.2 upbm affinity estimate (log intensity, higher = more binding, comparable within an allelic series)"
TGAATTAA,binding signal,[1],"11.8 upbm affinity estimate (log intensity, higher = more binding, comparable within an allelic series)"
same,binding signal,[2],"12.3 upbm affinity estimate (log intensity, higher = more binding, comparable within an allelic series)"
same,binding signal,[8],"11.1 upbm affinity estimate (log intensity, higher = more binding, comparable within an allelic series)"
same,binding signal,[4],"11.9 upbm affinity estimate (log intensity, higher = more binding, comparable within an allelic series)"
same,binding signal,[19],"11.2 upbm affinity estimate (log intensity, higher = more binding, comparable within an allelic series)"
same,binding signal,[11],"12.5 upbm affinity estimate (log intensity, higher = more binding, comparable within an allelic series)"
same,binding signal,[5],"10.6 upbm affinity estimate (log intensity, higher = more binding, comparable within an allelic series)"
same,binding signal,[6],"11.1 upbm affinity estimate (log intensity, higher = more binding, comparable within an allelic series)"
same,binding signal,[16],"10.8 upbm affinity estimate (log intensity, higher = more binding, comparable within an allelic series)"
same,binding signal,[18],"11.1 upbm affinity estimate (log intensity, higher = more binding, comparable within an allelic series)"
AGTGATTA,binding signal,[1],"11.1 upbm affinity estimate (log intensity, higher = more binding, comparable within an allelic series)"
same,binding signal,[2],"11.4 upbm affinity estimate (log intensity, higher = more binding, comparable within an allelic series)"
same,binding signal,[4],"11.1 upbm affinity estimate (log intensity, higher = more binding, comparable within an allelic series)"
same,binding signal,[5],"10.3 upbm affinity estimate (log intensity, higher = more binding, comparable within an allelic series)"
ATTATTTC,binding signal,[1],"10.8 upbm affinity estimate (log intensity, higher = more binding, comparable within an allelic series)"
same,binding signal,[2],"11.1 upbm affinity estimate (log intensity, higher = more binding, comparable within an allelic series)"
same,binding signal,[4],"10.9 upbm affinity estimate (log intensity, higher = more binding, comparable within an allelic series)"
same,binding signal,[5],"10.4 upbm affinity estimate (log intensity, higher = more binding, comparable within an allelic series)"
ATTTAAAA,binding signal,[1],"10.7 upbm affinity estimate (log intensity, higher = more binding, comparable within an allelic series)"
same,binding signal,[2],"11 upbm affinity estimate (log intensity, higher = more binding, comparable within an allelic series)"
same,binding signal,[4],"10.8 upbm affinity estimate (log intensity, higher = more binding, comparable within an allelic series)"
same,binding signal,[5],"10.3 upbm affinity estimate (log intensity, higher = more binding, comparable within an allelic series)"
CCGCCCCG,binding signal,[1],"9.25 upbm affinity estimate (log intensity, higher = more binding, comparable within an allelic series)"
same,binding signal,[2],"9.35 upbm affinity estimate (log intensity, higher = more binding, comparable within an allelic series)"
same,binding signal,[3],"9.69 upbm affinity estimate (log intensity, higher = more binding, comparable within an allelic series)"
same,binding signal,[4],"9.16 upbm affinity estimate (log intensity, higher = more binding, comparable within an allelic series)"
same,binding signal,[5],"9.13 upbm affinity estimate (log intensity, higher = more binding, comparable within an allelic series)"
same,binding signal,[6],"9.21 upbm affinity estimate (log intensity, higher = more binding, comparable within an allelic series)"
same,binding signal,[7],"9.44 upbm affinity estimate (log intensity, higher = more binding, comparable within an allelic series)"
GAAGGACC,binding signal,[1],"9.27 upbm affinity estimate (log intensity, higher = more binding, comparable within an allelic series)"
same,binding signal,[2],"9.3 upbm affinity estimate (log intensity, higher = more binding, comparable within an allelic series)"
same,binding signal,[9],"7.9 upbm affinity estimate (log intensity, higher = more binding, comparable within an allelic series)"
same,binding signal,[4],"9.41 upbm affinity estimate (log intensity, higher = more binding, comparable within an allelic series)"
same,binding signal,[5],"9.34 upbm affinity estimate (log intensity, higher = more binding, comparable within an allelic series)"
same,binding signal,[12],"7.9 upbm affinity estimate (log intensity, higher = more binding, comparable within an allelic series)"
same,binding signal,[6],"9.33 upbm affinity estimate (log intensity, higher = more binding, comparable within an allelic series)"
same,binding signal,[13],"7.8 upbm affinity estimate (log intensity, higher = more binding, comparable within an allelic series)"
same,binding signal,[15],"7.85 upbm affinity estimate (log intensity, higher = more binding, comparable within an allelic series)"
same,binding signal,[7],"9.46 upbm affinity estimate (log intensity, higher = more binding, comparable within an allelic series)"
same,binding signal,[17],"7.83 upbm affinity estimate (log intensity, higher = more binding, comparable within an allelic series)"
